Screening data (PubChem BioAssay)
Vaccinia mCherry = qHTS for Stage-Specific Inhibitors of Vaccinia Orthopoxvirus: mCherry Reporter Primary qHTS; Vaccinia virus mCherry reporter infection, fluorescence; 310,000 compounds, 0.63% hits; AID 720579, 2013; Potency, µM (top dose mostly 36.5 µM), for the others: at the highest dose activity change, negative = inhibition, most hits filed as inhibitors; calls by dose curve; tested in A549 cells; also: potency is read from the fitted curve at half-maximal effect; nearly all actives have a fitted effect of over 35% in size
TbPYK inhibitor = qHTS of Trypanosoma Brucei Inhibitors | pyruvate kinase (Trypanosoma brucei), Q57TT1 | TbPYK enzyme, Kinase-Glo Plus ATP luminescence, 45 min | Potency, µM (series often up to 76.8 µM), without a hit: at the top dose activity, negative = inhibition, hits mostly inhibitors | 410,000 compounds, 0.12% hits | AID 624173, 2012; also: potency is read from the fitted curve at half-maximal effect; nearly all actives have a fitted effect of over 50% in size
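Luminescence from Kinase-Glo Plus, added after a 45-minute room-temperature reaction, served as the end-point read-out. The enzyme and substrate were preincubated with compound before ADP (130 uM final) initiated turnover. Concentration-effect curves came from normalized qHTS data.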
VACV Venus inh = qHTS for Stage-Specific Inhibitors of Vaccinia Orthopoxvirus: Venus Reporter Primary qHTS | Vaccinia virus Venus reporter expression, fluorescence | Potency, µM (series often up to 36.5 µM), for the others: top-dose activity change, negative = inhibition, actives largely listed as inhibitors | AID 720580, 2013 | 330,000 compounds, 0.46% hits; calls by dose curve; tested in A549 cells; also: potency is read from the fitted curve at half-maximal effect; nearly all actives have a fitted effect of over 30% in size
LmPK inhibitor = qHTS Assay for Inhibitors of Leishmania Mexicana Pyruvate Kinase (LmPK); Q27686; purified LmPK, Kinase-Glo ATP luminescence, 1 h; 290,000 compounds, 0.37% hits; Potency, µM (top dose mostly 57.5 µM), without a hit: at the top dose activity change, negative = inhibition, most hits filed as inhibitors; AID 1721, 2009; also: potency is read from the fitted curve at half-maximal effect
Target sequence (Q27686 whole entry, looked up): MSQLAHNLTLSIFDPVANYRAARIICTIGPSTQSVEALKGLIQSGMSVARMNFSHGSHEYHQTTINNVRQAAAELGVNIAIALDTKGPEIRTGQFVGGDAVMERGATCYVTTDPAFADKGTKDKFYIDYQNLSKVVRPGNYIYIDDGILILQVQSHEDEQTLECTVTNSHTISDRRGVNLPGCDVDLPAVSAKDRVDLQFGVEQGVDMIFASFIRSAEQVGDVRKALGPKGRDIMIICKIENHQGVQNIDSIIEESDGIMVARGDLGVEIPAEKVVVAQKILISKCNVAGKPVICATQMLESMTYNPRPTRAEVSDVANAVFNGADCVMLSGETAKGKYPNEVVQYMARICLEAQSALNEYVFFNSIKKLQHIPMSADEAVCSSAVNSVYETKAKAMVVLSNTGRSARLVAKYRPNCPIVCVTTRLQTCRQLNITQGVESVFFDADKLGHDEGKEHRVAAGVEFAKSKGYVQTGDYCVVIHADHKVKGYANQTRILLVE
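qHTS format; LmPK 0.1 nM; substrates PEP 0.5 mM and ADP 0.1 mM. One-hour room-temperature incubation, then coupled luciferase luminescence; 0.5 nM enzyme wells mark activation.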
HCMV inh = qHTS Assay for inhibitors of the human cytomegalovirus (HCMV) | HFF cells, HCMV-luciferase reporter, 72 h; hits give low values | activity change, negative = inhibition, % at 57.5 µM | AID 1259415, 2018 | 410,000 compounds, 4.5% hits; in the data active = activity change below about -60%; inconclusive = no clear call, values can overlap the other calls; inactive = above about -39%
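Luciferase read-out from HCMV-luciferase-infected HFFs (MOI 1 PFU/cell) 72 h post infection at 37C; compounds added after 16 h cell attachment; activity normalized between buffer-only basal and Salinomycin (10uM) inhibitor controls.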
* marks the source's active call; other numbers are inactive results; i = inactive; ? = inconclusive; nt = no result shown; + = active, no number; ! = a repeat was not active; [ ] = dose if it differs, or a comment. Sampled rows, rich in hits. Any-hit rate of the full collection: about 5%. Unless noted, calls follow the shape of the dose curve; as a rule, active = well fitted curve in the direction sought with a large enough effect; inconclusive = small, poorly fitted or top-dose-only effect, or another doubt; inactive = no such curve, though single readings can be large; an effect the other way counts as inactive or inconclusive. % is scaled to controls: 0 for no effect and ±100 for the full control effect.

SMILES	Vaccinia mCherry	TbPYK inhibitor	VACV Venus inh	LmPK inhibitor	HCMV inh
CC(=O)c1cn(Cc2ccccc2F)c2ccccc12	nt	1%	nt	0%	-79*
Cc1sc2nc[nH]c(=O)c2c1-c1ccc(Cl)cc1	-6%	-1%	-20%	2%	-74*
NC(=O)c1ccccc1OCC(=O)N1CCC(Cc2ccccc2)CC1	nt	2%	nt	nt	-68*
COc1cc(OC)c(OC)cc1/C=C1\CC(C)C/C(=C\c2cc(OC)c(OC)cc2OC)C1=O (stereo not given)	nt	-6%	nt	3%	-99*
COc1ccc(N2Cc3ccccc3C2=O)cc1	-9%	-26%	-7%	14µM*	74
N#CCSCC(=O)Nc1ccc(Cl)cc1	nt	-10%	nt	10%	11
Cc1cc(C(=O)NC2CCCc3c2cnn3-c2ccccc2F)nc(C)n1 (stereo not given)	i	2%	-7%	1%	-21
Cc1ccc(Nc2c(-c3cccs3)nc3nc(C)cc(C)n23)cc1	-16%	6%	-12%	nt	69
CCCc1cc(-c2n[nH]c(=S)n2C(C)c2ccccc2)cs1 (stereo not given)	-20%	-41%	-15%	22µM*	-35
CCOc1cc(/C=C/C(=O)Nc2ccc(C(=O)NCCN(CC)CC)cc2)ccc1OCC(C)C	nt	5%	nt	-5%	-114*
O=C(NCCCN1CCOCC1)/C(=C/c1ccc(-c2cccc([N+](=O)[O-])c2)o1)NC(=O)c1ccccc1	-2%	2%	-11%	nt	18
CCOc1ccc(/C=C/c2nc3ccccc3n2S(=O)(=O)c2cccc(Cl)c2)cc1	-7%[7.34 µM]	?	-8%[7.34 µM]	nt	-80*
CCOC(=O)c1ccoc1CN1CCN(S(=O)(=O)c2ccc(C)c(C)c2)CC1	i	2%	-7%	nt	-63*
O=C(c1ccc2c(c1)N(Cc1cccc(Cl)c1)C(=O)c1ccccc1S2(=O)=O)N1CCN(Cc2ccccc2)CC1	-17%	-3%	-11%	nt	-67*
O=C(/C=C/c1cccc2ccccc12)c1ccncc1	?	-1%	?	0%	-83*
O=C(c1cccnc1)N1CC(=O)N2[C@@H](CO)[C@@H](c3ccc(Br)cc3)[C@@H]2C1	nt	nt	nt	nt	-12
CCCCc1c(O)nc(SCCN(C)C)n(-c2ccccc2)c1=O	2%	-17%	9%	0%	4
CC1CNCCN1S(=O)(=O)c1cccc2cnccc12 (stereo not given)	?	1%	?	-9%	-64*!
CCOC(=O)[C@]12CCC=C1N(Cc1ccc(Cl)cc1Cl)C(=O)[C@H](CC(=O)NCc1ccc(OC)c(OC)c1)C2	-26%	5%	-21%	nt	-93*
COc1ccc(NC(=O)Cc2ccc(C)c(C)c2)cc1Cl	-3%	4%	-5%	-1%	24
O=[N+]([O-])/C=C/c1cn(Cc2ccccc2)c2ccccc12	nt	-8%	-18%	-2%	-104*
O=C(CSc1ccccc1)NCc1ccc2c(c1)CCN2C(=O)c1ccccc1	-11%	-1%	-12%	nt	19
O=C1c2ccccc2S(=O)(=O)c2cc(C(=O)N3CCC(C(=O)N4CCCCC4)CC3)ccc21	?	-17%	1.4µM*	nt	17
NC(=O)CC(NC(=O)Cc1ccc(Br)cc1)c1ccc(NC2CCN(Cc3ccccc3)CC2)c([N+](=O)[O-])c1 (stereo not given)	?	3%	?	4%	-93*
Cn1c(N)c(C(=O)COC(=O)C2=NNC(=O)CC2)c(=O)n(C)c1=O	i	-8%	-3%	-4%	0
SMILES	Vaccinia mCherry	TbPYK inhibitor	VACV Venus inh	LmPK inhibitor	HCMV inh
COc1ccc(N(CC(=O)O)S(C)(=O)=O)cc1OC	-6%	-4%	-4%	-2%	-20
Cc1ccc(/C=C2\SC(=S)N(CCCC(=O)Nc3nccs3)C2=O)cc1	-6%	7%	-5%	1%	?
O=C(NN=Cc1c(O)ccc2ccccc12)c1ccncc1	2.5µM*	-1%	?	nt	-100*
COCC1CCN(C(=O)c2cc(COc3ccc4ncccc4c3)on2)CC1	-24%	-19%	-22%	-3%	-75*
CC(=O)c1sc(NC(=O)c2cc(-c3ccccc3)nn2-c2ccccc2)nc1C	i	-1%	2%	1%	-3
NC(=O)c1cc(-c2ccccc2)sc1NC(=O)Cc1ccc(S(=O)(=O)N2CCOCC2)s1	nt	-10%	nt	10%	48
Cn1c(=O)c2c(ncn2CC(=O)OCC(=O)c2ccc(OC(F)F)cc2OC(F)F)n(C)c1=O	-7%	-3%	-16%	nt	12
Cc1ccc2c(c1)N(C(=O)CCC(=O)N1CCN(c3ccccn3)CC1)CC(C)O2 (stereo not given)	i	2%	-15%	5%	-71*
CCOC(CNC(=O)CN1C(=O)COc2ccc(S(=O)(=O)N3CCOCC3)cc21)OCC	nt	4%	nt	7%	+
CC(=O)c1ccc(OCCCC(=O)Nc2ccc(Cl)c(S(=O)(=O)N3CCOCC3)c2)cc1	nt	2%	nt	nt	-79*
CC(CCc1ccccc1)NCc1ccc(Cl)cc1Cl (stereo not given)	nt	-4%	nt	-2%	-30
COc1ccc(OC)c(NC(=O)c2sc3nc4c(cc3c2N)CCCCCC4)c1	-24%	-5%	-9%	nt	-6
Cc1cc(NS(C)(=O)=O)c(=O)n(Cc2c(F)cccc2Cl)c1	nt	1%	nt	-5%	8
C[n+]1c2n(c3ccccc31)N=C(c1ccc(Cl)cc1)CS2	nt	3%	nt	3%	-96*
Cn1c(=O)c(C(=O)COC(=O)c2cc(C(F)(F)F)nc3c(C(F)(F)F)cccc23)c(N)n(CC2CC2)c1=O	nt	nt	nt	5%	28
CN1/C(=C\C(=O)CSc2cccc[n+]2[O-])C(C)(C)c2ccccc21	3%	1%	9%	3%	-16
Cc1cc(C)n2nc(-c3cccnc3)nc2n1	nt	-5%	-2%	-1%	-22
CCC1=C(c2ccc(C)cc2)S(=O)(=O)N=C1N1CCC(C(=O)NCc2ccc(C)cc2)CC1	-16%	-2%	-21%	nt	9
COc1cc(NC(=O)COC(=O)CNC(=O)c2ccc(Cl)cc2)c(C)cc1[N+](=O)[O-]	i	-5%	-7%	1%	?
CC1CCCCN1CCCNC(=O)Cn1ncc2c3ccccc3n(Cc3ccccc3F)c2c1=O (stereo not given)	-28%	1%	?	nt	-74*
COc1ccc(C2C(C#N)=C(C)NC3=C2C(=O)c2ccccc23)cc1 (stereo not given)	2%	0%	7%	5%	?
O=C(CNC(=O)c1cccc(Br)c1)N/N=C/c1ccc2c(c1)OCO2	-8%	0%	6%	-19%	-74*
CCCCCCCCNc1ncnc2[nH]ncc12	-3%	0%	-13%	nt	-76*
Cc1ccc(-c2nn3c(=O)cc(CN4CCN(C(=O)COc5ccc(C)c(C)c5)CC4)nc3s2)cc1	?	1%	-28%	nt	6
CC(=O)c1cc(Cl)ccc1OC(=O)c1ccco1	i	3%	-7%	-4%	5
Cc1ccc(/C(COc2ccccc2O)=N\O)cc1	i	-4%	-9%	4%	4
